High-throughput results (PubChem)
The list is not random: actives were taken first. Their share in the collection is about 2%.
ID4 binder: binders of human ID4 protein, primary screen, biochemical, small molecule microarray, single point | DNA-binding protein inhibitor ID-4 (Homo sapiens), P47928 | Flag-ID4 binding, fluorescence F/B | calls only | hit rate 1.2% among 31,000 | AID 624137, 2012; call rule not given here;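 also: a binder raises fluorescence above local background on the spot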
Target sequence (P47928 whole entry, looked up): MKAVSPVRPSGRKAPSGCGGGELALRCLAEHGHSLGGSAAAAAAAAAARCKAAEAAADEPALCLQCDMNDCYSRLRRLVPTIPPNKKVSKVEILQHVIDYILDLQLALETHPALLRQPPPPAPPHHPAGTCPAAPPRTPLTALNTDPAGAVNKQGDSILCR
STK33 kin inh: STK33 kinase inhibitors, primary screen, biochemical, luminescence, ADP-Glo, MBP substrate | inhibition, % at 12.5 µM | AID 2322, 2010 | hit rate 0.44% among 27,000; in the data active = inhibition above about 20%
mut p53 react: mutant p53 pathway re-activators, primary screen, cell-based, SW480, luciferase, single point, HTS; AID 624151, 2012; activation, % at 9.98 µM; hit rate 1.5% among 28,000; SW480 PUMA-promoter luciferase, p53 mutant reactivation; in the data active = activation above about 52%
Hits are given with their value; . = inactive; / = no result shown.

SMILES | ID4 binder | STK33 kin inh | mut p53 react
O=C1C(Cc2ccc(-c3nn[nH]n3)cc2)=C(c2ccccc2)S(=O)(=O)c2ccccc21 | / | . | /
Cc1cc(Cl)ccc1NC(=O)CN(C)S(=O)(=O)c1ccc(F)cc1 | . | . | .
C=CCNC(=O)[C@H]1[C@@H]2C(=O)O[C@@H](c3ccccc3)[C@@H](c3ccccc3)N2[C@@H](c2ccc(O)cc2)[C@]12C(=O)Nc1ccccc12 | . | . | /
O=C(c1cc2cc(Br)ccc2oc1=O)N1CCN(CCN2C(=O)c3cccc4cccc(c34)C2=O)CC1 | . | . | 65.4
Cc1sc2ncn(CC(=O)NCc3ccco3)c(=O)c2c1-c1ccc(Cl)cc1 | . | . | .
CN(C)CCCNc1ncnc2c1sc1nc(N3CCOCC3)c3c(c12)CCC3 | . | . | .
O=C(O)[C@H]1O[C@@H](Oc2cc(O)c3c(=O)c(-c4ccc(O)cc4)coc3c2)[C@H](O)[C@@H](O)[C@@H]1O | . | . | .
